The campaign covered roughly 220,000 compounds. About 830 (0.38%) were called active. Shown is part of a subset that was picked to be rich in actives. Unmarked numbers belong to inactive results. How the calls were made is not given here.

Regulator of G-protein signaling 16 (Homo sapiens) + Guanine nucleotide-binding protein G(o) subunit alpha (Homo sapiens), sequence (O15492 whole entry, looked up): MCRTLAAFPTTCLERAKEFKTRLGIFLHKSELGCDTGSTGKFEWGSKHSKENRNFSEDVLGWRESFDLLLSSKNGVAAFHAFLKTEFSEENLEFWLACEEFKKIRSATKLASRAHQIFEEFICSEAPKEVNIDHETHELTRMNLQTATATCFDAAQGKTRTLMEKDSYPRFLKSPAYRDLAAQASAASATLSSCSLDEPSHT
Regulator of G-protein signaling 16 (Homo sapiens) + Guanine nucleotide-binding protein G(o) subunit alpha (Homo sapiens), sequence (P09471 whole entry, looked up): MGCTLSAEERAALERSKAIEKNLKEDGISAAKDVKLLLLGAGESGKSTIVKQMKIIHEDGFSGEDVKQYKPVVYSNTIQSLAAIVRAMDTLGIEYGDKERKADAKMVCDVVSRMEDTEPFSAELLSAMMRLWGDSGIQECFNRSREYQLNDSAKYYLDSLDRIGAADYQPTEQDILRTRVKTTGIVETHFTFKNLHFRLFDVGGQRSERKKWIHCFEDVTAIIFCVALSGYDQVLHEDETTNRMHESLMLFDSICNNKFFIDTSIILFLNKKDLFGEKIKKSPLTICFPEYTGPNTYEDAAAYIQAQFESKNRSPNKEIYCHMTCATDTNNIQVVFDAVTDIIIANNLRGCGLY

The experiment addresses Regulator of G-protein signaling 16 (Homo sapiens) + Guanine nucleotide-binding protein G(o) subunit alpha (Homo sapiens) (UniProt O15492+P09471). As to the kind of experiment: RGS16-Galphao interaction inhibitors and enhancers – biochemical, human proteins, multiplexed bead flow cytometry, primary screen (AID 1441).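 Further: Galphao activated by GDP with aluminum fluoride before binding.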 The conditions noted are these: bead-based flow cytometry RGS16-Galphao binding, fluorescence; at 10 µM; actives lie on both sides.
With `COc1ccc(-c2nn(-c3ccccc3)cc2C(=O)Nc2nc(CC(C)=O)ns2)cc1`, the binding response (% of control) is 95.8%.

Turning to `S=c1[nH]nc(-c2cccs2)n1/N=C/c1cn(-c2ccccc2)nc1-c1ccc(Cl)cc1`, the binding response (% of control) is 98.8%.

In the case of `NC(=O)CSc1c[nH]c2ccccc12`, the binding response (% of control) was 19.6% (active).

For `CCc1ccc(NC(=O)CSc2nc3ccccc3c(=O)n2CCN2CCOCC2)cc1`, the binding response (% of control) is 97.8%.

On to `Nc1ccc(OCC(O)C[n+]2ccc(CCS(=O)(=O)[O-])cc2)cc1` (configuration not stated), for which the binding response (% of control) is 97.6%.

With `Cc1noc(C)c1S(=O)(=O)Nc1cc(C(F)(F)F)ccc1N1CCOCC1`, the binding response (% of control) was 98%.

For the compound `O=C(OCc1ccc(Br)cc1)c1cccc(-c2nnc(-c3ccccc3)o2)c1`, the binding response (% of control) was 102%.

For `CCOC(=O)CSc1nc(C)c(Oc2ccc(Cl)cc2Cl)c(=O)[nH]1`, the binding response (% of control) is 101%.

For `Cc1nn(-c2ccccc2)c(C)c1C(=O)OCC(=O)NC(=O)NC1CCCCC1`, the binding response (% of control) is 98.5%.

In the case of `CC(=O)N1CC[n+]2c(-c3ccc([N+](=O)[O-])cc3)csc21`, the binding response (% of control) was 12.8% (active).

In the case of `COC(=O)C(C(=O)Nc1cccc(C)n1)C1CCCCCC1` (configuration not stated), the binding response (% of control) was 103%.

Turning to `CC(=O)c1sc(NC(=O)C2=NN(c3ccccc3)C(=O)CC2)nc1C`, the binding response (% of control) was 102%.

For `CN1CCN(C(CNS(=O)(=O)c2cccs2)c2cccnc2)CC1` (configuration not stated), the binding response (% of control) was -5.62% (active).

As to `COc1ccc(CNC(=O)C2CCC(CNc3c(N4CCOCC4)c(=O)c3=O)CC2)cc1` (configuration not stated), the binding response (% of control) was 104%.

With `O=C(Nc1ccccc1)c1cc2ccccc2[nH]1`, the binding response (% of control) was 13.8% (active).

Regarding `COc1cc2[nH]c(=S)n(Cc3ccc(F)cc3)c(=O)c2cc1OC`, the binding response (% of control) was 76.9%.

With `CCCc1cc(=S)n2c([nH]c3ccccc32)c1C#N`, the binding response (% of control) was 97.3%.

With `O=C(Nc1cccnc1Oc1ncnc2cc(Cl)ccc12)c1ccc(F)cc1`, the binding response (% of control) is 102%.

Regarding `O=C(COC(=O)c1ccncc1)c1ccccc1`, the binding response (% of control) was 104%.

Consider `COC(=O)c1c(C)[nH]c(C)c1-c1ccc([N+](=O)[O-])cc1`, for which the binding response (% of control) was 85.3%.

With `Cc1ccc(-n2c(SCC(=O)Nc3ccc4c(c3)OCO4)nnc2-c2ccccn2)cc1`, the binding response (% of control) was 96.8%.

`CN(C)CCOc1cccc(Br)c1`: the binding response (% of control) was 103%.

As to `COc1ccc(OC)c(/C=N/NC(=O)CSc2nnc(C)n2-c2ccccc2)c1`, the binding response (% of control) was 97.7%.

`CN(c1ccccc1)c1ccc(/C=c2\s/c(=C(/C#N)C(=O)C(C)(C)C)n(Cc3ccco3)c2=O)cc1`: the binding response (% of control) is 551% [activator] (active).

On to `Cc1ccc(S(=O)(=O)c2c(N)n(C)c3nc4ccccc4nc23)cc1`, for which the binding response (% of control) is 101%.

`COC(=O)[C@H]1Cc2cnoc2C[C@]1(C)C(=O)O`: the binding response (% of control) was 104%.

In the case of `CCC(C)(C)NC(=O)C(c1cccc(OC)c1OC)N(CC(C)C)C(=O)CCC(=O)Nc1cc(C)on1` (configuration not stated), the binding response (% of control) was 105%.

Regarding `COc1ccc2[nH]c(C(=O)Nc3ccccc3Cl)cc2c1`, the binding response (% of control) is 97.5%.

For `Cc1ccc(OCCCn2c(=O)oc3ccccc32)cc1`, the binding response (% of control) is 106%.

On to `C/C(=N/N1CCN(Cc2cccc3ccccc23)CC1)c1cccnc1`, for which the binding response (% of control) was 104%.

For the compound `CCCn1cc(SCC(N)=O)c2ccccc21`, the binding response (% of control) is 85.2%.

Take `CC(C)CC(=O)NC(=S)Nc1cc(C(=O)O)ccc1Cl`: the binding response (% of control) is 103%.

For the compound `CC(C)(C)C1CCC(=NNC(=O)c2cc(-c3ccccc3)n[nH]2)CC1` (configuration not stated), the binding response (% of control) is 85.9%.

`Cc1ccc(-n2c(SCC(=O)Nc3ncc(Cl)cc3Cl)nc3ccccc32)cc1`: the binding response (% of control) is 13.7% (active).

`CCN(CC)c1ccc(/C=N/NC(=O)c2cnccn2)c(O)c1`: the binding response (% of control) is 94.6%.

Consider `O=C(NCc1ccccc1)c1ccc(S(=O)(=O)Nc2cccc(C(F)(F)F)c2)cc1`, for which the binding response (% of control) is 80.9%.

In the case of `CCOC(=O)C1C(c2ccc(Cl)cc2)NC(=S)NC1(O)C(F)(F)F` (configuration not stated), the binding response (% of control) is 102%.

On to `Cc1ccc(N2C(=O)C3CC3C2=O)cc1` (configuration not stated), for which the binding response (% of control) was 101%.

Regarding `CNC(=S)NNC(=O)c1cccn(Cc2ccccc2)c1=O`, the binding response (% of control) is 100%.

Turning to `CN(C)CCNC(=O)/C(=C/c1cccc([N+](=O)[O-])c1)NC(=O)c1ccccc1`, the binding response (% of control) was 219% [activator] (active).

For `COc1ccc(C(=O)C[n+]2ccc(N)c(C)c2C)cc1`, the binding response (% of control) is 99.8%.

For `Nc1c(N(CCO)C(=O)C2CCCCC2)c(=O)[nH]c(=O)n1Cc1ccccc1`, the binding response (% of control) was 86.5%.

Take `NC(=S)Nc1c(Cl)cccc1Cl`: the binding response (% of control) is 98.9%.

Turning to `CCOc1ccc(NC(=O)CSc2nc3ccccc3c(=O)n2Cc2cccs2)cc1`, the binding response (% of control) is -1.24% (active).

On to `COc1ccc(Br)cc1/C=N/Nc1ccc(Cl)c(C(=O)O)c1`, for which the binding response (% of control) is 103%.

For `CC(=O)Nc1cccc(-c2nc3ccccc3s2)c1C`, the binding response (% of control) was 108%.

For the compound `CC(=O)c1ccc(NC(=S)NC(=O)CC(C)C)cc1`, the binding response (% of control) was 21.8% (active).
